Experimental data reported in PubChem BioAssay (NCATS).
Several values for one entry are separate records, joined by “and”; a condition that tells them apart may be missing. Equal values may be shown once. Inconclusive results are not listed. Where a call stands in place of a potency, no number is given. Activity calls are given as the source filed them. Unless noted, calls follow the shape of the full dose curve.

What was measured:
[1] = Identifying Small Molecule Inhibitors of Pancreatic Cancer Stem Cells (A2780, Spheroid) (AID 1259357; active = well fitted curve in the direction sought with a large enough effect; an effect the other way counts as inactive or inconclusive;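 also: potency is read from the fitted curve at half-maximal effect; compound exposure lasted 48 h before the ATP luminescence read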); details: A2780 spheroid viability
From the text: Progenitor-like cancer cells, often referred to as cancer stem cells (CSC), are believed to be the drivers of therapeutic resistance and rapid recurrence. CSCs are postulated to reside in specific niches characterized by low oxygen tension, limited nutrient supply, and high redox load. Selectively targeting CSC, alone or in combination with cytotoxic agents, as a means to produce durable remissions is an appealing concept. Modeling these cells in in vitro setting is an important step in finding new therapies and/or targets. Multiple reports highlight that forcing cells in culture into 3-dimensionaly architectures (spheroids) re-establishes key progenitor-like transcriptional signatures. Pancreatic cancer is among the diseases with the most dismal outlook which is driven, largely, by recurance following front-line therapies. […]
Multicellular tumor spheroids from Panc1, MiaPaCa-2, and the primary low-passage tissue culture line SB.06 were seeded in stem cell media (SCM) in nonadherent 6-well plates coated with hydrogel (Corning Life Sciences, Chelmsford, Mass) and pancreatic spheres generated for 14 days before screening. […] Plates were incubated at room temperature for 10 minutes prior to reading the luminescence on the Viewlux (PerkinElmer). […]

[2] = Identifying Small Molecule Inhibitors of Pancreatic Cancer Stem Cells (Panc1, Spheroid) (AID 1259359; active = well fitted curve in the direction sought with a large enough effect; an effect the other way counts as inactive or inconclusive;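 also: potency is read from the fitted curve at half-maximal effect; compound exposure lasted 48 h before reading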); details: Panc1 spheroid cancer stem cell viability
Outline: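 Spheroids grown 14 days in stem cell media on hydrogel-coated nonadherent plates; 2D lines seeded directly. Compounds added after 4 h attachment, 48 h at 37C, 5% CO2; CellTiter-Glo luminescence normalized to DMSO (no inhibition) and no-cell wells (full inhibition).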

[3] = Identifying Small Molecule Inhibitors of Pancreatic Cancer Stem Cells (Panc1, Adherent) (AID 1259362; active = well fitted curve in the direction sought with a large enough effect; an effect the other way counts as inactive or inconclusive; also: potency is read from the fitted curve at half-maximal effect); details: Potency: viability; series mostly up to 46.1 µM
Outline: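 Cytotoxicity read by CellTiter-Glo luminescence after 48 h compound exposure at 37C; percent activity scaled between DMSO-treated cells and cell-free wells. Spheroid formats used cells pre-formed 14 days in stem cell media on hydrogel.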

[4] = Identifying Small Molecule Inhibitors of Pancreatic Cancer Stem Cells (SN12C, Spheroid) (AID 1259360; active = well fitted curve in the direction sought with a large enough effect; an effect the other way counts as inactive or inconclusive); details: series mostly up to 46.1 µM
Outline: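 Luminescent ATP readout (CellTiter-Glo) quantifies surviving cells after a 48 h drug incubation. Normalization uses DMSO wells as no inhibition and media-only wells as full inhibition; bortezomib served as positive control.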

[5] = P-glycoprotein substrates identified in KB-8-5-11 adenocarcinoma cell line, qHTS therapeutic library screen (AID 1346987; active = well fitted curve in the direction sought with a large enough effect; an effect the other way counts as inactive or inconclusive; also: potency is read from the fitted curve at half-maximal effect; as to all read-outs here: nearly all actives have a fitted effect of over 65% in size); details: KB-8-5-11 (P-gp overexpressing) viability, CellTiter-Glo, 72 h; for Potency: outcome: dose series up to 44.5 µM unless noted, series mostly up to 44.5 µM
Outline: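 Compounds are pinned in dose-response onto KB-8-5-11 cells (500 cells/well, colchicine-free medium) and left 72 h at 37 degree C. CellTiter-Glo luminescence then yields AC50 values.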

[6] = molecular target: Atrial natriuretic peptide receptor 1 (Homo sapiens) (UniProt P16066); assay: Natriuretic polypeptide receptor (hNpr1) antagonism - Pilot screen (AID 1347049); details: hNpr1 cells, antagonist mode cGMP read-out; series mostly up to 57.5 µM;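 also: HEK293 cells with hNpr1 and GloSensor cGMP luciferase stimulated by 0.1 nM hNppA; agonist-evoked cGMP luminescence read 20 min after hNppA addition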; also: potency is read from the fitted curve at half-maximal effect
Atrial natriuretic peptide receptor 1 (Homo sapiens), sequence (P16066 whole entry, looked up): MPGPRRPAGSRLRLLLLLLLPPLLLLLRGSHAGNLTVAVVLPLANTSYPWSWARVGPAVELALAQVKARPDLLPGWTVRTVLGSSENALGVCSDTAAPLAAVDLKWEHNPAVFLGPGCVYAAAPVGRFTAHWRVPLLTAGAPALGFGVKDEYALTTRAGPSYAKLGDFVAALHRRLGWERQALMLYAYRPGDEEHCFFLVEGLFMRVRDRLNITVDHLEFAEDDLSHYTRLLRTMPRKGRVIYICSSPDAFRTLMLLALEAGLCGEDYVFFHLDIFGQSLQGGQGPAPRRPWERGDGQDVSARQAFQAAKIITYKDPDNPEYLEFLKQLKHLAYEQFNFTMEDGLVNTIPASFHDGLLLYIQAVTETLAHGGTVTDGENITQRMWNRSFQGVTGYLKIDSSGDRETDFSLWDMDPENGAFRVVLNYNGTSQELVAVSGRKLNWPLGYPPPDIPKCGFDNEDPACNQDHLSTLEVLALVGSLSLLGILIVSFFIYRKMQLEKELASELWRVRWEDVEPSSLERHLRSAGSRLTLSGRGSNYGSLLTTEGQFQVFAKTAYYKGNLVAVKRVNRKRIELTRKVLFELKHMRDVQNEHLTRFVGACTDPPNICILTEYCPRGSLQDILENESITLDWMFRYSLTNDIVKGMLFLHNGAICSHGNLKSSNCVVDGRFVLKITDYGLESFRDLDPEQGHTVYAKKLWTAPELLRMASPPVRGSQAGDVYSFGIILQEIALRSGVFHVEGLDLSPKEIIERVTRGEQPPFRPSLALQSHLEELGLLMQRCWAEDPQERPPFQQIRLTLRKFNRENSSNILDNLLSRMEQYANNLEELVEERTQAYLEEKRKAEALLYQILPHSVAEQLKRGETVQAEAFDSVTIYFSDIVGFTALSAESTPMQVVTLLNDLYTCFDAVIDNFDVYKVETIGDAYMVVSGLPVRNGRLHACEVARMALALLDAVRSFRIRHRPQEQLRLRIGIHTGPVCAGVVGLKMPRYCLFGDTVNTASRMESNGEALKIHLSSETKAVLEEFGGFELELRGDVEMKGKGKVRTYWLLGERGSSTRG
Outline: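 Receptor antagonism read as cGMP-dependent luminescence in hNpr1/pGS-40F HEK293 cells: pre-read after 30 min compound exposure, post-read 20 min after hNppA agonist at 0.1 nM final, all at room temperature, protected from light; A-71915 titration as control.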

[7] = Natriuretic polypeptide receptor (hNpr1) antagonism - Pilot counterscreen GloSensor control cell line (AID 1347045); details: HEK293 cGMP GloSensor cells, SNP-stimulated luminescence, 20 min; series mostly up to 38.3 µM; also: potency is read from the fitted curve at half-maximal effect
Outline: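 Control counterscreen: luciferase cGMP-biosensor HEK293 cells (no Npr1) received compound for 30 min at room temperature after GloSensor substrate loading. Luminescence was measured before and 20 min after soluble guanylyl cyclase activation by 50 uM nitroprusside.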

SMILES: CS(=O)(=O)CCNCc1ccc(-c2ccc3ncnc(Nc4ccc(OCc5cccc(F)c5)c(Cl)c4)c3c2)o1
- Potency [1]: 16.6 µM (active)
- Potency [2]: 37.2 µM (active)
- Potency [3]: 20.9 µM (active)

SMILES: Cn1ccc2cc3c(cc21)CCN3C(=O)Nc1cccnc1
- outcome [4]: inactive

SMILES: COc1ccc(CCN(C)CCCC(C#N)(c2ccc(OC)c(OC)c2)C(C)C)cc1OC (centres undefined)
- outcome [4]: inactive

SMILES: CN(C)C(=N)N=C(N)N
- Potency [3]: inactive
- outcome ([5]; at 44.5 µM (top of the series)): inactive

SMILES: Clc1ccccc1C(c1ccccc1)(c1ccccc1)n1ccnc1
- Potency [5]: 9.88 µM (active)
- Potency [6]: inactive

SMILES: CCCNCC(O)COc1ccccc1C(=O)CCc1ccccc1 (centres undefined)
- Potency [7]: inactive
- Potency [6]: inactive

SMILES: CN1CCN(CCCN2c3ccccc3Sc3ccc(Cl)cc32)CC1
- Potency [5]: 23.5 µM (active)
- Potency [6]: inactive

SMILES: CC(COc1ccccc1)N(CCCl)Cc1ccccc1 (centres undefined)
- Potency [7]: inactive
- Potency [6]: inactive

SMILES: O=c1[nH]cc(F)c(=O)[nH]1
- Potency [7]: inactive
- Potency [6]: inactive

SMILES: Cc1cn([C@H]2C[C@H](N=[N+]=[N-])[C@@H](CO)O2)c(=O)[nH]c1=O
- Potency [5]: inactive
- Potency [6]: inactive

SMILES: O=C(C1CCCCC1)N1CC(=O)N2CCc3ccccc3C2C1 (centres undefined)
- Potency [5]: inactive
- Potency [7]: inactive
- Potency [6]: inactive

SMILES: COc1ccccc1OCCNCC(O)COc1cccc2[nH]c3ccccc3c12 (centres undefined)
- Potency [5]: inactive
- Potency [7]: inactive
- Potency [6]: inactive

SMILES: COc1cc2nc(N(C)CCCNC(=O)C3CCCO3)nc(N)c2cc1OC (centres undefined)
- Potency [5]: inactive
- Potency [6]: inactive

SMILES: Clc1ccc(C(c2ccccc2Cl)C(Cl)Cl)cc1 (centres undefined)
- Potency [6]: inactive

SMILES: CN1CCN(C2=Nc3cc(Cl)ccc3Nc3ccccc32)CC1
- Potency [7]: inactive
- Potency [6]: inactive

SMILES: CC(CCc1ccc(O)cc1)NCCc1ccc(O)c(O)c1 (centres undefined)
- Potency [7]: inactive
- Potency [6]: inactive

SMILES: COc1cc2nc(N3CCN(C(=O)C4COc5ccccc5O4)CC3)nc(N)c2cc1OC (centres undefined)
- Potency [5]: inactive
- Potency [6]: inactive

SMILES: CC(C)NCC(O)c1ccc(O)c(O)c1 (centres undefined)
- Potency [5]: inactive
- Potency [6]: inactive

SMILES: CN1CCC(=C2c3ccccc3C=Cc3ccccc32)CC1
- Potency [7]: inactive
- Potency [6]: inactive

SMILES: Clc1ccc2nsnc2c1NC1=NCCN1
- Potency [5]: inactive
- Potency [6]: inactive

SMILES: CC#C[C@]1(O)CC[C@H]2[C@@H]3CCC4=CC(=O)CCC4=C3[C@@H](c3ccc(N(C)C)cc3)C[C@@]21C
- Potency [5]: 23.1 µM (active)
- Potency [6]: inactive

SMILES: O=C(Nc1ccc([N+](=O)[O-])cc1Cl)c1cc(Cl)ccc1O
- Potency [7]: 0.464 µM (active)
- Potency [6]: 0.953 µM (active)

SMILES: NC12CC3CC(CC(C3)C1)C2
- Potency [5]: inactive
- Potency [7]: inactive
- Potency [6]: inactive

SMILES: CC[N+](CC)(CC)CCOc1cccc(OCC[N+](CC)(CC)CC)c1OCC[N+](CC)(CC)CC
- Potency [5]: inactive
- Potency [6]: inactive

SMILES: CC12CC3CC(C)(C1)CC(N)(C3)C2
- Potency [7]: inactive
- Potency [6]: inactive

SMILES: O=C1Cc2cc(CCN3CCN(c4nsc5ccccc45)CC3)c(Cl)cc2N1
- Potency [5]: inactive
- Potency [6]: inactive

SMILES: CN1CCC(=C2c3ccccc3CC(=O)c3sccc32)CC1
- Potency [6]: inactive

SMILES: COc1ccccc1N1CCN(CC(O)COc2cccc3ccccc23)CC1 (centres undefined)
- Potency [7]: inactive
- Potency [6]: inactive

SMILES: CC(C)C(=O)Nc1ccc([N+](=O)[O-])c(C(F)(F)F)c1
- Potency [5]: inactive
- Potency [6]: inactive

SMILES: CS(=O)(=O)Nc1ccc([N+](=O)[O-])cc1Oc1ccccc1
- Potency [5]: inactive
- Potency [6]: inactive

SMILES: CC(C(=O)O)c1cccc(C(=O)c2ccccc2)c1 (centres undefined)
- Potency [5]: inactive
- Potency [6]: inactive

SMILES: COc1nc(C)nc(Cl)c1NC1=NCCN1
- Potency [5]: inactive
- Potency [7]: inactive
- Potency [6]: inactive

SMILES: CC(C)NCC(O)COc1ccc(CCOCC2CC2)cc1 (centres undefined)
- Potency [7]: inactive
- Potency [6]: inactive

SMILES: CN1CCN2c3ccccc3Cc3ccccc3C2C1 (centres undefined)
- Potency [7]: inactive
- Potency [6]: inactive

SMILES: Cc1cnc(C(=O)NCCc2ccc(S(=O)(=O)NC(=O)NC3CCCCC3)cc2)cn1
- Potency [5]: inactive
- Potency [6]: inactive

SMILES: OCCN(CCO)c1nc(N2CCCCC2)c2nc(N(CCO)CCO)nc(N3CCCCC3)c2n1
- Potency [7]: inactive
- Potency [6]: inactive

SMILES: OCCN1CCN(CCCN2c3ccccc3Sc3ccc(C(F)(F)F)cc32)CC1
- Potency [5]: 16.6 µM (active) and 18.4 µM (active)
- Potency [6]: inactive

SMILES: CN(Cc1cnc2nc(N)nc(N)c2n1)c1ccc(C(=O)N[C@@H](CCC(=O)O)C(=O)O)cc1
- Potency [5]: 10.3 nM (active) and 37.2 nM (active)
- Potency [6]: inactive

SMILES: Fc1ccc([C@@H]2CCNC[C@H]2COc2ccc3c(c2)OCO3)cc1
- Potency [7]: inactive
- Potency [6]: inactive
